Measurements from PubChem BioAssay AID624300 (Southern Research Specialized Biocontainment Screening …, 2012).
Out of some 2,400 compounds screened, about 360 (15%) were called active.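 The calls were made as follows: active = viability falls under 70% at one or more tested concentrations, taken as toxicity; inactive = viability stays over 70% at every dose.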 These entries were drawn from the full list. Entries with a potency or affinity are not part of this list.

Assay: viability loss in HeLa cells – cytotoxicity control for MgcRacGAP inhibitor project, dose response (AID 624300)
Conditions: CellTiter-Glo luminescence, 24 h; series mostly up to 100 µM

| Structure (SMILES) | outcome |
| --- | --- |
| Cc1ncc(CO)c(/C=N/Nc2ccc(C(F)(F)F)cn2)c1O | inactive |
| CCOc1cc(/C=N/NC(=O)CCCC(=O)NC2CCCCC2)ccc1O | inactive |
| COc1cc(/C=C/C(=O)OCC(=O)N2CCN(S(=O)(=O)c3ccc(C)cc3C)CC2)ccc1O | inactive |
| CCN(CC)CCC(=O)N1C/C(=C/c2ccccc2)C(=O)/C(=C\c2ccccc2)C1 | inactive |
| CCOc1cc(/C=C2\CN(CC)C/C(=C\c3ccc(O)c(OCC)c3)C2=O)ccc1O | inactive |
| CC(C)c1ccc(CNc2ccc(N3CCOCC3)cc2)cc1 | inactive |
| CC1CCN(S(=O)(=O)c2ccc3c(c2)C(Cl)(Cl)C(=O)N3)CC1 | inactive |
| CCOc1cc(/C=C2\CN(C)C/C(=C\c3ccc(O)c(OCC)c3)C2=O)ccc1O | inactive |
| CCOc1cc(CNc2ccc3[nH]c(=O)[nH]c3c2)ccc1OCC(=O)NC(C)(C)C | inactive |
| O=C1CSC(=Nc2ccc(O)cc2)N1 | inactive |
| CCN(CC)S(=O)(=O)c1cccc(-c2n[nH]c(=S)n2/N=C/c2ccc(C(=O)OC)cc2)c1 | inactive |
| c1cc2c(cc1NC1CCCCCC1)OCO2 | inactive |
| CC(=O)N1CCC(=NNC(=O)c2cc3ccccc3cc2O)CC1 | inactive |
| C/C(=N\Nc1ccc([N+](=O)[O-])cc1)c1ccc(N)cc1 | inactive |
| COc1cccc(NC2=C(C#N)C(=O)NC(c3cccc(OC)c3O)S2)c1 (centres undefined) | inactive |
| COc1ccc(NCc2cc(=O)[nH]c3ccccc23)cc1 | inactive |
| Cn1c(=O)c2ccccc2n2c(=S)[nH]nc12 | inactive |
| CC(OC(=O)CCN=C1NS(=O)(=O)c2ccccc21)C(=O)Nc1ccc(N(C)C)cc1 (centres undefined) | inactive |
| CCNC(=S)Nc1cc2oc3ccccc3c2cc1OC | inactive |
| COc1cc2c(cc1NC(=S)Nc1cccc3ccccc13)oc1ccccc12 | inactive |
| CC(=O)Nc1ccc(N=Nc2ccc(O)cc2)cc1 | inactive |
| CCN(C=NC1=NN(c2cccc(C(F)(F)F)c2)CC1)CC | inactive |
| O=C(Cn1sc2ccccc2c1=O)Nc1ccc(F)cc1 | inactive |
| COc1ccc(N2CCN(c3ncccn3)CC2)cc1 | inactive |
| O=C(Cn1sc2ccccc2c1=O)Nc1ccccc1 | inactive |

| Structure (SMILES) | outcome |
| --- | --- |
| Cc1ccc(-n2sc3ccccc3c2=O)cc1 | inactive |
| S=C(NCc1ccco1)NCc1ccco1 | inactive |
| COc1cc(CN2CCC(C(=O)N3CCCC(C)C3)CC2)cc(Br)c1O (centres undefined) | inactive |
| O=C(NC(=S)Nc1ccc(O)cc1)C1CCCC1 | inactive |
| COc1cc(/C=N/N=C2/SCC(=O)N2c2ccc(O)cc2)ccc1O | inactive |
| CN(C)c1ccc(NC(=O)CCN2C(=O)c3cccc([N+](=O)[O-])c3C2=O)cc1 | inactive |
| COc1cccc(Nc2ccc(N3CCCCC3)cc2)c1OC | inactive |
| C=CCNC(=S)N1CCN(Cc2ccc3c(c2)OCO3)CC1 | inactive |
| CCOc1ccc(C2NC(=O)C(C#N)=C(S)N2c2ccc(C)cc2)cc1OC (centres undefined) | inactive |
| COc1ccc(NC(=O)Nc2ccc(N(C)C)cc2)cc1 | inactive |
| CN(CCCCCCN(C)Cc1ccccc1O)Cc1ccccc1O | inactive |
| CCCc1c(C)[nH]c2ccc(C(=O)O)cc2c1=S | inactive |
| Nc1nc(Sc2ccc([N+](=O)[O-])c3nonc23)c2[nH]cnc2n1 | inactive |
| CCOC(=O)c1c(/N=C/C2=C(O)CCCC2=O)sc(C)c1C | inactive |
| O=C(O)c1cccc(-n2sc3ccccc3c2=O)c1 | inactive |
| Clc1ccccc1-c1nc(/C=N/N2CCOCC2)c2ccccn12 | inactive |
| O=C(CN1CCc2ccccc2C1)Nc1ccccc1C(F)(F)F | inactive |
| O=C(N/N=C/c1ccc(O)cc1)c1csc2c1CCCC2 | inactive |
| Oc1ccc(-c2nccs2)cc1 | inactive |
| CCN=c1scc(C)n1/N=C/c1cc(Br)c(O)c(OC)c1 | inactive |
| Cc1cc(=O)[nH]c2c(N=Nc3ccc(O)cc3)c(N)nn12 | inactive |
| CC1(C)CC(=O)C2=C(C1)Nc1ccccc1S2 | inactive |
| COc1cccc(/C=N/n2c(-c3n[nH]c4c3CCC4)n[nH]c2=S)c1O | inactive |
| O=C1CCC(C2CCc3cc(O)ccc3C2)C1 (centres undefined) | inactive |
| CCOc1ccccc1CN1CCC(N2CCOCC2)CC1 | inactive |

| Structure (SMILES) | outcome |
| --- | --- |
| CC(C)CC(=O)N1CCN(Cc2cccc([N+](=O)[O-])c2)CC1 | inactive |
| CCOc1cc(/C=N/NC(=O)CCc2n[nH]c(=O)[nH]c2=O)ccc1O | inactive |
| COc1ccc(-c2cn[nH]c2-c2ccc(O)cc2O)cc1OC | inactive |
| COc1cc2cc(-c3ccc(O)cc3O)nc(C)c2cc1OC | inactive |
| S=c1[nH]nc(-c2cccnc2)n1/N=C/c1cccs1 | inactive |
| Oc1ccc(-c2csc(-c3cccnc3)n2)cc1O | inactive |
| COc1ccc(C2NC(=O)C(C#N)=C(S)N2c2ccc(C)cc2)cc1OC (centres undefined) | inactive |
| N#CC1(Nc2ccc(-c3ccc(NC4(C#N)CCCC4)cc3)cc2)CCCC1 | inactive |
| Nc1ccc(N2CCCCC2)c(Cl)c1 | inactive |
| Cc1cccc(NC2=C(C#N)C(=O)NC3(CCCC3)S2)c1 | inactive |
| COC(=O)C1=C(C)N(CC2CCCO2)C(=O)/C1=C\c1ccc(O)cc1 (centres undefined) | inactive |
| CCOc1cc(/C=C2/N=C(C)C(C(=O)OC)=C2O)ccc1O | inactive |
| COc1cc(-c2nc3cnccn3c2Nc2c(C)cccc2C)ccc1O | inactive |
| COc1cc(-c2nc3ccccn3c2/N=C/c2cc(OC)c(O)cc2Cl)ccc1O | inactive |
| Cc1ccccc1CN(C)CCc1ccccn1 | inactive |
| Cc1nc(S/C(=C\c2ccc(-c3ccc(C(=O)O)c(Cl)c3)o2)C(=O)O)n[nH]1 | inactive |
| O=C1c2ccccc2C(=O)C1c1ccc(O)cc1 | inactive |
| Cc1ccc(S(=O)(=O)Nc2ccc(N(C)C)cc2)cc1 | inactive |
| Cc1ccc(S(=O)(=O)/N=S(/c2ccccc2)C(C)C)cc1 (centres undefined) | inactive |
| Oc1ccc(N=Nc2ccccc2)cc1 | inactive |
| COc1cc2c(cc1OC)C(c1cc(Br)c(OC)c(OC)c1)CC(=O)N2 (centres undefined) | inactive |
| CN(C)c1ccc(NC(=O)c2cccc(N3C(=O)C4C5C=CC(C5)C4C3=O)c2)cc1 (centres undefined) | inactive |
| CC(C(=O)NC(=O)NC1CCCCC1)N1CCN(c2ccc(O)cc2)CC1 (centres undefined) | inactive |
| COc1ccc(N[C@@H]2CCN3C(=O)c4ccccc4[C@@H]3C[C@H]2O)cc1 | inactive |
